Measurements as given in PubChem BioAssay AID2280 (The Scripps Research Institute Molecular Screening Center, 2010).
The campaign covered roughly 320,000 compounds. About 1,400 (0.44%) were called active. Only a selection was taken, and actives are over-represented in it overall. A number with no mark means an inactive call.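 The calls were made as follows: active = percent inhibition above a per-plate cutoff, the plate mean of test compounds plus 3 SD (cut at about 30% in these data); inactive = the rest.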

Each molecule was assayed against Female germline-specific tumor suppressor gld-1 (Caenorhabditis elegans) (UniProt Q17339) (assay: small molecules blocking C. elegans GLD-1 RNA recognition – biochemical, fluorescence polarization, primary screen (AID 2280;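 also: 0% = DMSO wells with GLD-1 and probe and 100% = wells lacking GLD-1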)). Conditions: purified GLD-1 + fluorescein TGE RNA, at 5.96 µM, active compounds read high.
Sequence of Female germline-specific tumor suppressor gld-1 (Caenorhabditis elegans) (Q17339 whole entry, looked up): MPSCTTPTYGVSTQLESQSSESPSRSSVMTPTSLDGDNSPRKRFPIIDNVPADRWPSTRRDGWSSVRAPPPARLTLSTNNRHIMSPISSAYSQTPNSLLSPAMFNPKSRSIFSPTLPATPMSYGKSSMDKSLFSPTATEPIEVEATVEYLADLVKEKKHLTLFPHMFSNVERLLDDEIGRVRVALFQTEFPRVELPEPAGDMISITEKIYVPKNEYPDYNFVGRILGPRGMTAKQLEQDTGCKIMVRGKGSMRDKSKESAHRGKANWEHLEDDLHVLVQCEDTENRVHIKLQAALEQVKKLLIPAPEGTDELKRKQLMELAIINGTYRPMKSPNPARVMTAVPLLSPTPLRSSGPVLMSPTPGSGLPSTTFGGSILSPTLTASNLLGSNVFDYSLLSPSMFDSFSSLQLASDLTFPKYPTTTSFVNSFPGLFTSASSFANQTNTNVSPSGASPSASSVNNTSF
Molecule CCOC(=O)CN(C)S(=O)(=O)c1ccc(-c2cc(C(=O)OC)sc2C(F)(F)F)cc1 has an inhibition of 9.97%.
For COc1cc([C@H](Cc2ccccc2)NC(C)=O)oc(=O)c1, the inhibition was 43.8% (active).
Molecule CCOC(=O)c1nc(Nc2ccc(C(=O)OC)cc2)c2ccccc2n1 has an inhibition of -1.24%.
For CCN1CCC2(CC1)N=C(c1ccc(F)cc1)C(=S)N2C(=O)c1ccc(C)cc1, the inhibition was 7.8%.
With CSc1ccc(S(=O)(=O)Nc2cccc(F)c2)cc1 the inhibition was 11.1%.
CCN(CC(=O)Nc1ccccc1OC)C(=O)CC1CC2CCC1C2 (stereo not drawn) gave an inhibition of -0.14%.
Molecule CC/C(=N/Nc1ccccc1)c1cnnc(SC)n1 has an inhibition of 2.17%.
O=C(CN1CCN(Cc2ccc(F)cc2Cl)C1=O)NCc1cccs1 showed an inhibition of 5.83%.
COc1ccc(OCCCC(=O)Nc2cccc(S(=O)(=O)N3CCCCCC3)c2)cc1 was tested, and the inhibition was 6.95%.
Molecule O=C(NCc1ccccn1)c1ccc2nc(-c3ccco3)c(-c3ccco3)nc2c1 has an inhibition of 20.3%.
With O=C(C1=C(O)C(=O)N(c2ncccn2)C1c1cccs1)c1ccco1 (stereo not drawn) the inhibition was 110% (active).
In the case of CCOC(=O)c1cnc(SC)nc1Sc1ccc(Cl)cc1Cl, the inhibition is reported as 6.36%.
For C=C1CCN([C@@H](Cc2ccccc2)C(=O)N2CCOCC2)S(=O)(=O)c2ccccc21, the inhibition was 39.9% (active).
CCCCc1ccc(S(N)(=O)=O)cc1 showed an inhibition of 6.14%.
COC(=O)C1CCN(C(=O)c2cc(=O)[nH]c3ccccc23)CC1 was tested, and the inhibition was 4.47%.
In the case of CC1(C)CCc2nc(SCc3ccccc3)c(C#N)cc2C1, the inhibition is reported as 6.74%.
COC(=O)CSc1nc2ccccc2c(=O)n1Cc1ccccc1 gave an inhibition of -3.39%.
For N#CC1=C(N)C(C#N)(C#N)[C@H](c2ccsc2)[C@H]2COCC=C12, the inhibition was 34.7% (active).
O=S(=O)(NCCCCCCNS(=O)(=O)c1c(F)cccc1F)c1ccc2c(c1)OCCO2 was tested, and the inhibition was -2.33%.
In the case of Cc1ccc(CNC(=O)c2cccc3c2C(=O)c2ccc(N4CCC(C)CC4)cc2S3(=O)=O)cc1, the inhibition is reported as 124% (active).
For COc1ccccc1-n1c(SCC(=O)Nc2cccc(C(=O)O)c2)nnc1-c1ccccc1O, the inhibition was 6.18%.
Molecule O=C(c1cc(=O)c2ccccc2o1)N1CCN(c2ccccc2)CC1 has an inhibition of -3.54%.
In the case of O=C(COC(=O)c1ccccc1C(=O)N1CCN(c2ccccc2)CC1)NCc1ccccc1, the inhibition is reported as 55.9% (active).
With Cc1ccc(NC(=O)c2ccc(Cl)nc2)cc1S(=O)(=O)N1CCOCC1 the inhibition was -0.28%.
Molecule Cc1ccc(NC(=S)NC(=O)c2ccc(-c3ccccc3)cc2)cc1 has an inhibition of -3.26%.
For Oc1[nH]c2ccc(Br)cc2c1N=Nc1nn[nH]n1, the inhibition was 9.48%.
Cc1ccc(CNC(=O)C2CCCN2S(=O)(=O)c2ccc3c(c2)C(C)(C)C(=O)N3C)cc1 (stereo not drawn) was tested, and the inhibition was -3.08%.
Work on CCCn1c(C2CCCN2c2nc(-c3ccc(OC)cc3)cs2)nc2ccccc21 (stereo not drawn) yielded an inhibition of 9.35%.
